The values that follow come from PubChem BioAssay AID1985 (Southern Research Specialized Biocontainment Screening …, 2009).

Structures are written as SMILES. The campaign covered roughly 2,300 compounds. About 1,000 (43%) were called active. How the calls were made is not given here. The set was probably picked from earlier hits. Some of the results follow. Measured potencies and affinities stand elsewhere.

A short description of the experiment: modified counter assay using GFP fluorescence, PhoP regulon inhibitor project, dose response (AID 1985). The settings on record: S. Typhi, 4 h; series mostly up to 150 µM; inhibition: at the top concentration.
For `O=C(CSc1ncc(-c2ccc(F)cc2)[nH]1)NCc1ccco1`, the inhibition (in general, the change of the read-out against control, counted positive when it falls) was -32.3% (inactive).

Take `c1ccc(CN2CCN(c3nc(NCc4ccco4)c4ccccc4n3)CC2)cc1`: the “inhibition” value was 20.6% (inactive).

On to `CC(C)(C)c1nc(SCC(=O)NCc2ccco2)c2ccccc2n1`, for which the “inhibition” value was -7.41% (inactive).

Turning to `COc1ccccc1Nc1nc(NCc2ccco2)c2ccccc2n1`, the “inhibition” value was 21.9% (inactive).

Regarding `O=C(CSc1nc2c(c(=O)n1-c1ccc(F)cc1)SCC2)NCc1ccco1`, the “inhibition” value was -0.95% (inactive).

On to `CC1CCCN(C(=O)Cn2c(=O)oc3cc(S(=O)(=O)N4CCCCC4)ccc32)C1` (stereo not given), for which the “inhibition” value was -3.65% (inactive).

For the compound `COc1ccc(CSCCN)cc1Cl`, the “inhibition” value is 5.75% (inactive).

As to `CCCOc1ccc(C2=CSC3=NCCN23)cc1Cl`, the “inhibition” value is 10.9% (inactive).

For the compound `c1ccn(-c2ccc(-c3ccn[nH]3)cc2)c1`, the “inhibition” value is 2.06% (inactive).

On to `O=C(NCc1ccco1)c1ccc2c(c1)N(Cc1ccccc1)CCS2`, for which the “inhibition” value was -17.1% (inactive).

Consider `O=C1N/C(=C/c2ccc(N3CCOCC3)cc2)C(=O)N1Cc1ccc(F)cc1`, for which the “inhibition” value was -4.52% (inactive).

`CCOC(=O)c1c(CSC(=N)N)n(C)c2cc(Br)c(OC(C)=O)cc12`: the “inhibition” value was -19% (inactive).

Turning to `CCOC(=O)Cc1[nH]nc2c1C(c1ccoc1)C(C#N)=C(N)O2` (stereo not given), the “inhibition” value was 24.6% (inactive).

For `NC1=NC[C@H](Cc2ccc(O)cc2)N1CCc1cccc2ccccc12`, the “inhibition” value was -33.5% (inactive).

Take `COc1cc2c(cc1OC)CN(C(=O)CCCN1C(=O)c3ccccc3C1=O)CC2`: the “inhibition” value is 11% (inactive).

`COc1ccc(C(=O)Oc2cc(C(=S)N3CCOCC3)ccc2OC)cc1`: the “inhibition” value was -4.19% (inactive).

As for `CC(C)(C)n1nc2c(c1NC(=O)c1ccccc1)CS(=O)(=O)C2`, the “inhibition” value was -6.62% (inactive).

Turning to `Cc1cc(C)c[n+](CC(=O)c2ccc(NC(=O)c3ccccc3)cc2)c1`, the “inhibition” value is 15% (inactive).

With `Cc1ccc(C)c(OCC(=O)Nc2cccc(C(=O)O)c2)c1C`, the “inhibition” value was 26.7% (inactive).

On to `Cc1c(-c2ccccc2)[n+](=O)c2c(n1[O-])CCCC2`, for which the “inhibition” value was 7.37% (inactive).

Regarding `Cn1c(CCN2CCN(c3ccccn3)CC2)nc2cc(NC(=O)COc3ccccc3)ccc21`, the “inhibition” value was 16.1% (inactive).

On to `O=c1c2ccccc2nc2n1CCc1c-2[nH]c2ccccc12`, for which the “inhibition” value is -12.2% (inactive).

For the compound `COc1cc(/C=C(/C#N)C(=O)Nc2ccccc2)c(Br)cc1OCc1ccc(C(=O)O)cc1`, the “inhibition” value is -2.34% (inactive).

With `CCC(=O)N1CCc2cc(S(=O)(=O)NCCCN3CCN(Cc4ccccc4)CC3)ccc21`, the “inhibition” value was -4.18% (inactive).

For `CCNC(=S)Nc1cc(-c2ccc(Cl)cc2)[nH]n1`, the “inhibition” value is -1.85% (inactive).

Regarding `CCn1nnnc1SCC(=O)c1cc(Cl)ccc1OC`, the “inhibition” value was 4.28% (inactive).

Regarding `CC1CCC(C(C)C)C(OC(=O)C[n+]2cc(-c3ccc(Cl)cc3)n3c2CCC3)C1` (stereo not given), the “inhibition” value is 35.1% (inactive).

Regarding `CC1CCC(C(C)C)C(OC(=O)Cn2c(-c3ccc(Br)cc3)[n+](C)c3ccccc32)C1` (stereo not given), the “inhibition” value is -18.7% (inactive).

Turning to `COc1ccc(OC)c(C(=O)c2ccc(C(=O)O)cc2)c1`, the “inhibition” value is 13.8% (inactive).

As for `COC(=O)c1ccc(OC(=O)c2cccnc2)cc1`, the “inhibition” value was 14% (inactive).

With `COc1ccc(N(C(=O)c2cccnc2)S(=O)(=O)c2cccc([N+](=O)[O-])c2)cc1`, the “inhibition” value is -6.79% (inactive).

Take `COC(=O)c1cn(C(=O)c2ccco2)c2ccccc12`: the “inhibition” value was -16% (inactive).

Turning to `Cc1ccc(NC2=C(Cl)C(=O)OC2OC(=O)c2ccco2)c(C)c1` (stereo not given), the “inhibition” value is 1.58% (inactive).

As for `CCN(C1CCCCC1)S(=O)(=O)c1ccc(OC)c(C)c1`, the “inhibition” value is 10.8% (inactive).

As to `CSC1=NC2(C)CCCCC2C12C=CC(=O)C=C2` (stereo not given), the “inhibition” value is -12.5% (inactive).

Turning to `Cc1cc(NC(=O)CSc2nnc(-c3cccnc3)n2N)no1`, the “inhibition” value is 16.5% (inactive).

For `COc1ccc(C(=O)CSc2nnc(-c3cnccn3)n2Cc2ccco2)cc1`, the “inhibition” value is -8.62% (inactive).

As for `Cc1cc(C)c(CSc2ncnc3nc[nH]c23)c(C)c1`, the “inhibition” value was -13.6% (inactive).

In the case of `CC(=O)c1ccc(NC(=S)NC(NC(=O)c2ccco2)C(Cl)(Cl)Cl)cc1` (stereo not given), the “inhibition” value is 26.9% (inactive).

Turning to `Cc1nn(-c2nc3ccccc3[nH]2)c(N)c1-c1ccccc1`, the “inhibition” value was 5.82% (inactive).

With `Cc1nc2ccc(NC(=O)c3cccc(C(F)(F)F)c3)cc2o1`, the “inhibition” value was -0.54% (inactive).

Take `O=C(Nc1ccc2c(c1)nc1n2CCN(Cc2ccccc2)C1)c1cccs1`: the “inhibition” value is -10.1% (inactive).

Regarding `Cn1cnc2cc(NC(=O)c3cccs3)ccc21`, the “inhibition” value is 25.2% (inactive).

In the case of `N#CC(C(=O)C12CC3CC(CC(C3)C1)C2)c1nc2ccccc2[nH]1` (stereo not given), the “inhibition” value was -23.9% (inactive).

For `c1ccc(N2CCN(c3nc4ccccc4[nH]3)CC2)nc1`, the “inhibition” value was 23.3% [at 75 µM] (inactive).

As to `COc1ccc(NC(=O)Cn2c(=O)oc3cc(S(=O)(=O)N4CCCC4)ccc32)c(OC)c1`, the “inhibition” value is -6.13% (inactive).

For the compound `COc1cc(CNC(=O)CCC(=O)N2C[C@H]3C[C@H](C2)c2cccc(=O)n2C3)cc(OC)c1OC`, the “inhibition” value was -15.7% (inactive).

For the compound `Cc1ccc(/C=N/NC(=O)CSc2nc3ccccc3n2C)s1`, the “inhibition” value is 7.39% (inactive).

Turning to `CC(C)c1ccc(NC(=O)CSc2nnc(-c3ccccn3)n2C)cc1`, the “inhibition” value is 1.9% (inactive).

For `COc1ccccc1C(=O)NNC1=C(C(=O)C(F)(F)F)CCC1`, the “inhibition” value was 22% (inactive).

For the compound `COc1nc(N(C#N)CC(N)=O)nc(N2CCCC2)n1`, the “inhibition” value is -14.6% (inactive).

With `CC1CCN(CC(CS(=O)(=O)c2ccc([N+](=O)[O-])cc2)N2CCC(C)CC2)CC1` (stereo not given), the “inhibition” value is -27.2% (inactive).

As to `O=c1c2cnn(-c3ccccc3)c2ncn1CCc1ccccc1`, the “inhibition” value was 16.9% (inactive).

Turning to `COc1cccc(-c2nc(CS(=O)CC(=O)NCCCOC(C)C)c(C)o2)c1` (stereo not given), the “inhibition” value was -17.2% (inactive).

Consider `Cc1ccsc1/C=N/NC(=O)c1ccncc1`, for which the “inhibition” value was 3.21% (inactive).

`O=C(N/N=C/c1ccc(N2CCCC2)c([N+](=O)[O-])c1)c1cccnc1`: the “inhibition” value is 19.8% (inactive).

In the case of `Cc1cc(C)n(-c2nc3ccccc3nc2N2CCN(C(=O)c3ccc(F)cc3)CC2)n1`, the “inhibition” value was -26.8% (inactive).

In the case of `CSc1nnc(-c2cccc(NC(=S)NN)c2)o1`, the “inhibition” value was -45.2% (inactive).

On to `Cc1cccc(-n2ccnc2CN2CCN(C3CCCC3)C(CCO)C2)c1` (stereo not given), for which the “inhibition” value was 5.03% (inactive).

`C[N+](C)(CCCCCC[N+](C)(C)CCCN1C(=O)c2cccc3cccc(c23)C1=O)CCCN1C(=O)c2cccc3cccc(c23)C1=O`: the “inhibition” value is 15.2% (inactive).

Turning to `O=C(c1ccccc1F)N1C(=O)c2cccc3cccc1c23`, the “inhibition” value was 1.1% (inactive).

Regarding `Cc1ccc(/C=N/n2c(C)nc3ccccc3c2=O)s1`, the “inhibition” value is -5.95% (inactive).

As for `Cc1ccc(-c2[nH]ncc2/C=N/n2c(C)nc3ccccc3c2=O)cc1`, the “inhibition” value was 24.4% (inactive).

On to `CCc1ccccc1NC(=O)c1onc(C)c1Cl`, for which the “inhibition” value was -34.5% (inactive).

In the case of `Cc1onc(-c2ccccc2Cl)c1C(=O)NNC(=O)C1CCN(Cc2ccccc2)CC1`, the “inhibition” value was -13.4% (inactive).

With `CCCN(CCC)CCNC(=O)C1CCN(Cc2nc(-c3ccc(Cl)cc3)oc2C)CC1`, the “inhibition” value was 29.4% (inactive).

On to `O=C(/C=C/c1ccccc1)OCc1cnc(Cl)s1`, for which the “inhibition” value is -4.85% (inactive).

Regarding `O=C(/C=C/c1ccccc1)NC(=S)N1CCSCC1`, the “inhibition” value is -10.6% (inactive).

Consider `COC(=O)c1cc2nc(-c3ccccc3)cc(C)n2n1`, for which the “inhibition” value was 14.7% (inactive).

As for `CCC(C)n1c(SCC(=O)NCc2ccco2)nnc1-c1cccc(S(=O)(=O)N2CCOCC2)c1` (stereo not given), the “inhibition” value is 15.2% (inactive).
